In the supplement of paper PMC4466140:

Biological target: CaNbp2
Experiment: SPOT peptide array binding signal intensity (averaged, normalized) (arbitrary units (background-subtracted, floor 0; scale differs between SH3 domains)); higher = stronger binding of the SH3 domain to the peptide
In short: (§1)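 Four yeast species supplied the SH3 domains, which were expressed as GST fusions in E. coli BL21(DE3) and purified on glutathione Sepharose. Incubation with cellulose membranes carrying synthetic 15-mer peptides, cysteines exchanged for serines, ran overnight at 4°C at 10 μg/ml in TBS-based blocking buffer. Binding signal is reported as normalized, background-subtracted spot intensity averaged over replicates, in arbitrary units not shared between domains.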

Binder | SPOT peptide array binding signal intensity
RPVPRRPSQPLNTLS | 1770

Biological target: CaRvs167
Experiment: as above
In short: as §1

Binder | SPOT peptide array binding signal intensity
RPVPRRPSQPLNTLS | 1240

Biological target: CaRvs167-3
Experiment: as above
In short: as §1

Binder | SPOT peptide array binding signal intensity
RPVPRRPSQPLNTLS | 6

Biological target: CaSho1
Experiment: as above
In short: as §1

Binder | SPOT peptide array binding signal intensity
RPVPRRPSQPLNTLS | 19.5

Biological target: CaSla1-D1-D2
Experiment: as above
In short: as §1

Binder | SPOT peptide array binding signal intensity
RPVPRRPSQPLNTLS | 796

Biological target: CaSla1-D3
Experiment: as above
In short: as §1

Binder | SPOT peptide array binding signal intensity
RPVPRRPSQPLNTLS | 5

Biological target: ScAbp1
Experiment: as above
In short: as §1

Binder | SPOT peptide array binding signal intensity
RPVPRRPSQPLNTLS | 280

Biological target: ScBbc1
Experiment: as above
In short: as §1

Binder | SPOT peptide array binding signal intensity
RPVPRRPSQPLNTLS | 514

Biological target: ScBem1-D1
Experiment: as above
In short: as §1

Binder | SPOT peptide array binding signal intensity
RPVPRRPSQPLNTLS | 6.5

Biological target: ScBzz1-D1
Experiment: as above
In short: as §1

Binder | SPOT peptide array binding signal intensity
RPVPRRPSQPLNTLS | 43.2

Biological target: ScBzz1-D2
Experiment: as above
In short: as §1

Binder | SPOT peptide array binding signal intensity
RPVPRRPSQPLNTLS | 25.8

Biological target: ScCyk3
Experiment: as above
In short: as §1

Binder | SPOT peptide array binding signal intensity
RPVPRRPSQPLNTLS | 22

Biological target: ScFus1
Experiment: as above
In short: as §1

Binder | SPOT peptide array binding signal intensity
RPVPRRPSQPLNTLS | ≤ 0

Biological target: ScHof1
Experiment: as above
In short: as §1

Binder | SPOT peptide array binding signal intensity
RPVPRRPSQPLNTLS | 0.5

Biological target: ScHse1
Experiment: as above
In short: as §1

Binder | SPOT peptide array binding signal intensity
RPVPRRPSQPLNTLS | 389

Biological target: ScLsb1
Experiment: as above
In short: as §1

Binder | SPOT peptide array binding signal intensity
RPVPRRPSQPLNTLS | 258

Biological target: ScLsb2
Experiment: as above
In short: as §1

Binder | SPOT peptide array binding signal intensity
RPVPRRPSQPLNTLS | 56

Biological target: ScLsb3
Experiment: as above
In short: as §1

Binder | SPOT peptide array binding signal intensity
RPVPRRPSQPLNTLS | 5960

Biological target: ScLsb4
Experiment: as above
In short: as §1

Binder | SPOT peptide array binding signal intensity
RPVPRRPSQPLNTLS | 1750

Biological target: ScMyo3
Experiment: as above
In short: as §1

Binder | SPOT peptide array binding signal intensity
RPVPRRPSQPLNTLS | 2

Biological target: ScMyo5
Experiment: as above
In short: as §1

Binder | SPOT peptide array binding signal intensity
RPVPRRPSQPLNTLS | 1.25

Biological target: ScNbp2
Experiment: as above
In short: as §1

Binder | SPOT peptide array binding signal intensity
RPVPRRPSQPLNTLS | 3100
